# Data: PubChem BioAssay AID449762 (Southern Research Specialized Biocontainment Screening …, 2010)
# Where “and” joins values, the source holds several entries; their conditions need not be identical. Equal values may be shown once. About 1,900 (0.58%) of roughly 330,000 compounds were called active. About 4% were inconclusive and are not listed. No stated cut-off is given here; in the data, inconclusive means inhibition above about 70% without an active follow-up result; inactive means below that. These entries were drawn from the full list. Potency and affinity values are given separately.
# Assay: M. tuberculosis growth inhibition, HTS (AID 449762);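 further: bacterial growth assessed after seven days of incubation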
# Conditions: M. tuberculosis H37Rv growth inhibition, 7H9 media; at 25 µM; active compounds read high
row,Structure (SMILES),inhibition
1,COc1cc(NC(=O)CCc2c(C)nc3nc(C)nn3c2C)cc(OC)c1,2.33% (inactive)
2,COC(=O)c1ncccc1SC,-6.32% (inactive)
3,COC(=O)c1sccc1NC(=O)CSc1cccc(Cl)c1Cl,11% (inactive)
4,COc1ccc(-c2noc(C3CCCN(S(=O)(=O)c4ccc(C)c(Cl)c4)C3)n2)cc1OC (stereo not given),-3.19% (inactive)
5,CCCC(C)NC(=O)COc1ccc(S(=O)(=O)c2ccc(OCC(=O)NC(C)CCC)cc2)cc1 (stereo not given),-8.03% (inactive)
6,O=C(Nc1cccnc1)C1CCN(S(=O)(=O)c2ccc(Cl)cc2)CC1,0.94% (inactive)
7,CSCCC(NC(=O)CCC(=O)OC1CC[C@H]2[C@@H]3CC[C@H]4CC(=O)CC[C@]4(C)[C@H]3CC[C@]12C)C(=O)O (stereo not given in full),2.77% (inactive)
8,CCOC(=O)c1c(NC(=O)CSc2nnc(C)s2)sc2c1CCC(CC)C2 (stereo not given),-2.5% (inactive)
9,COC(=O)C1=C(N)OC2=C(C(=O)CC(C)(C)C2)C1c1ccccc1OCC#N (stereo not given),4.16% (inactive)
10,Cc1ccc(NC(=O)C2CCCN(c3ncccn3)C2)c(C)c1 (stereo not given),7.16% (inactive)
11,CCCc1ccc2oc(C(=O)N(C)Cc3ccn[nH]3)c(C)c2c1,4.45% (inactive)
12,CCCc1ccc2oc(C(=O)N(C)Cc3cnccn3)c(C)c2c1,-5.84% (inactive)
13,Cc1cc(C)c(NC(=O)CSc2nnc(CN3CCOCC3)n2C)c(C)c1,-5.19% (inactive)
14,Cc1cccc(NC(=O)CSc2nnc(Cc3ccccc3)o2)c1,9.03% (inactive)
15,Cc1ccc(NC(=O)CSc2nnc(Cc3ccccc3)o2)cc1,-3.22% (inactive)
16,O=C(COC(=O)CCC(=O)c1ccc(F)cc1)NC1CCCCC1,-5.44% (inactive)
17,CC1(C)NC(C(=O)O)Cc2c1[nH]c1ccccc21 (stereo not given),-1.33% (inactive)
18,CC12CCC(=O)N1C(C(=O)O)Cc1c2[nH]c2ccccc12 (stereo not given),6.77% (inactive)
19,CC1Cc2ccccc2N1CC(=O)Nc1cccc(S(N)(=O)=O)c1 (stereo not given),3.61% (inactive)
20,CCOc1ccc(CCNC(=O)c2nn(C)c3c2CS(=O)(=O)c2ccccc2-3)cc1OCC,3.57% (inactive)
21,O=C(NC1=NCCS1)C1CCN(S(=O)(=O)c2cc([N+](=O)[O-])ccc2Cl)CC1,-7.02% (inactive)
22,O=C(NC1CC1)C1CCN(S(=O)(=O)c2cc([N+](=O)[O-])ccc2Cl)CC1,-3.67% (inactive)
23,CC(=O)c1cccc(OCc2cc(C(=O)N(C)CCc3cnn(C)c3)no2)c1,1.92% (inactive)

row,Structure (SMILES),inhibition
1,CCN(Cc1cnn(C)c1)C(=O)c1cc(COc2cc(C)c(Cl)c(C)c2)on1,10% (inactive)
2,COc1ccc(Cl)cc1Nc1cc(C)nc2nc(C)nn12,2.13% (inactive)
3,OC(CN1CC=C(/C=C/c2ccc(Br)cc2)CC1)c1ccccc1 (stereo not given),10.3% (inactive)
4,COc1ccc(/C=C/C2=CCN(C)CC2)cc1,-5.45% (inactive)
5,Cc1cc(C(=O)NCC(=O)Nc2c(C)cccc2C)c2ccccc2n1,-6.3% (inactive)
6,O=C(NCCCN1CCOCC1)C1CCN(S(=O)(=O)c2ccccc2)CC1,-0.05% (inactive)
7,CCCOc1ccc(C(=O)N/N=C/c2ccc(-c3ccc(S(=O)(=O)Nc4ncccn4)cc3)o2)cc1,7.99% (inactive)
8,O=C(N/N=C/c1ccc(-c2ccc(S(=O)(=O)Nc3ncccn3)cc2)o1)c1cc2ccccc2cc1O,-7.05% (inactive)
9,CCC1CCC(C(=O)NNC(=O)OC)CC1 (stereo not given),-7.14% (inactive)
10,COc1cccc(Nc2nnc(SCC(=O)Nc3sccc3C(N)=O)s2)c1,0.87% (inactive)
11,Cc1ccc(NC(=O)C[n+]2cc(-c3ccccc3)n3c2CCC3)cc1,5.89% (inactive)
12,Cc1ccc(-c2c[n+](CC(=O)Nc3c(C)cccc3C)c3n2CCC3)cc1,11.9% (inactive)
13,COc1ccc(C(=O)C[n+]2cc(-c3ccc(OC)cc3)n3c2CCCC3)cc1,5.06% (inactive)
14,Cc1ccc(C(=O)C[n+]2cc(-c3ccccc3)n3c2CCCCC3)cc1,2.54% (inactive) and -2.93% (inactive)
15,Cc1ccc(-c2c[n+](CC(=O)c3cccs3)c3n2CCC3)cc1,-3.4% (inactive)
16,Cn1c(NC(=O)C[n+]2cc(-c3ccc(Cl)cc3)n3c2CCC3)cc(=O)n(C)c1=O,-2.19% (inactive)
17,Cc1c(C(=O)N2CCOCC2)cc(C(C)(C)C)n1-c1ccccc1,-3.73% (inactive)
18,O=C(OCCNc1nc(-c2ccccc2)nc2ccccc12)c1cccnc1,10.2% (inactive)
19,COc1ccccc1NC(=O)CN1CCN(C(=O)C2CCCO2)CC1 (stereo not given),-18.2% (inactive)
20,NC(=O)CSc1nnc(-c2cc(-c3cccs3)nc3ccccc23)o1,5.91% (inactive)
21,Cc1sc(NC(=O)CN2CCCC2)nc1-c1ccc2c(c1)CCN2C(=O)c1cccc(F)c1,9.15% (inactive)
22,CN(C)C(=N)c1n[nH]nc1SCc1ccc(Cl)c(Cl)c1,-2.06% (inactive)
23,CCOc1ccc(N2C(=O)c3ccc(C(=O)OCc4c(C)noc4C)cc3C2=O)cc1,-11.4% (inactive)

row,Structure (SMILES),inhibition
1,CCCN(CC1CC1)C(=O)COC(=O)c1oc2ccc(OCC)cc2c1C,2.37% (inactive)
2,COc1ccc(CNC(=O)c2cc(C3CC3)on2)cc1,8.82% (inactive)
3,O=C(NC(=S)N1CCc2ccccc21)c1ccccc1Br,6.29% (inactive)
4,O=C(c1ccc(Br)o1)N1CCc2ccccc21,-3.15% (inactive)
5,CC(OC(=O)c1cccnc1Cl)C(=O)Nc1ccc2c(c1)OCO2 (stereo not given),0.24% (inactive)
6,C=CCOc1cccc(C2C(C(=O)c3ccco3)=C(O)C(=O)N2CCN(CC)CC)c1 (stereo not given),-1.23% (inactive)
7,CCCOC(=O)c1cc(-c2ccc(C=O)o2)ccc1Cl,9.94% (inactive)
8,CCOC(=O)c1ccc(-c2ccc(C=O)o2)cc1,12.7% (inactive)
9,CC(C)(C)NC(=O)COC(=O)c1ccc(S(=O)(=O)N2CCCC2)cc1,5.11% (inactive)
10,CN(C)CCCN1C(=O)c2cccc3c([N+](=O)[O-])ccc(c23)C1=O,36.5% (inactive)
11,Cc1nnc(N2C(=O)c3cccc4c([N+](=O)[O-])ccc(c34)C2=O)s1,-2.32% (inactive)
12,Cc1ccc(S(=O)(=O)NCC(=O)OCC(=O)Nc2cccc(S(=O)(=O)NC3=NCCCCC3)c2)cc1,7.74% (inactive)
13,COCCn1cnnc1SCC(=O)Nc1cccc(S(=O)(=O)N(C)c2ccccc2)c1,-4.95% (inactive)
14,COc1cc(OC)c(C(=O)Nc2cccnc2)cc1OC,3.08% (inactive)
15,CN(C)c1ncc(S(=O)(=O)c2ccccc2)c(N)n1,-5.65% (inactive)
16,CN1CCN(c2ccc(F)cc2N)CC1,-0.88% (inactive)
17,CN1CCN(C2=Cc3ccccc3Sc3cc(F)ccc32)CC1,-12.7% (inactive)
18,CCOc1ccc(S(=O)(=O)NCCC(=O)N2CCC(Cc3ccccc3)CC2)cc1,44.3% (inactive)
19,CCN(CC)S(=O)(=O)c1ccc(N2CCN(CCO)CC2)nc1,-5.66% (inactive)
20,Cc1nc2ccc(NC(=O)c3cc([N+](=O)[O-])cc([N+](=O)[O-])c3Cl)cc2s1,38.8% (inactive)
21,Cc1nc2ccc(NC(=O)c3ccc([N+](=O)[O-])cc3)cc2s1,3.43% (inactive)
22,COc1ccc(S(=O)(=O)N2CCN(CC(=O)Nc3ccccc3Cl)CC2)cc1,-4.47% (inactive)
23,CN(C)C1(CNC(=O)Nc2ccccc2)CCCCC1,3.43% (inactive)

row,Structure (SMILES),inhibition
1,CN(C)C1(CNC(=O)c2ccc(NS(=O)(=O)c3ccc(Cl)c(Cl)c3)cc2)CCCCC1,-3.67% (inactive)
2,CCc1cc2c(=O)n(CC(=O)NCCc3ccc(OC)c(OC)c3)cnc2s1,-7.38% (inactive)
3,CCN(CC)C(=O)CN(c1cccc(Br)c1)S(C)(=O)=O,-7.74% (inactive)
4,COC(C/C=C/[C@H](O)[C@@H](C)OCc1ccccc1)OC,-3.21% (inactive)
5,O=C(C1=C[C@H](c2csc3ccccc23)C[C@H](OCCCCO)O1)N1CCN(Cc2ccc3c(c2)OCO3)CC1,59.9% (inactive)
6,O=C(C1=C[C@H](c2csc3ccccc23)C[C@H](OCc2ccc(CO)cc2)O1)N1CCN(Cc2ccc3c(c2)OCO3)CC1,21.8% (inactive)
7,Cc1ccc(/C=C/C(=O)O)cc1S(=O)(=O)N1CCc2ccccc21,-1.47% (inactive)
8,C/C(=N\NC(=O)c1sccc1C)c1cccnc1,-1.12% (inactive)
9,CCN1CC(CN(C)Cc2nc(COc3ccccc3)no2)CC1=O (stereo not given),2.85% (inactive)
10,C[C@@H](NCCc1ccc(O)cc1)[C@@H](O)c1ccc(O)cc1,-1.64% (inactive)
11,C[C@H](NCCc1ccc(O)cc1)[C@H](O)c1ccc(O)cc1,1.5% (inactive)
12,CCCCNC(=O)c1c(CSc2ccc(Cl)cc2)noc1C(=O)NCc1ccccc1,8.53% (inactive)
13,CC(C)(C)c1[nH]nc2c1C(Cc1ccccc1)C(C#N)=C(N)O2 (stereo not given),-0.95% (inactive)
14,COc1ccccc1Nc1ccc(C(=O)NC2CCCCC2)cn1,-2.47% (inactive)
15,C/C(CC(=O)NC(C)(C)C)=N\NC(=O)COc1ccc(C)cc1Br,2.95% (inactive)
16,C/C(=N\NC(=O)COc1ccc(C)cc1[N+](=O)[O-])c1cccs1,2.03% (inactive)
17,Cc1ccsc1C(=O)OCC(=O)NCc1ccccc1,-4.47% (inactive)
18,COc1cccc(/C=C2\SC(=S)N(CCCC(=O)NC3=NCCS3)C2=O)c1,2.44% (inactive)
19,Cc1cc(C=C2C(=O)N(C)C(=S)N(C)C2=O)c(C)n1C1CCCCC1,-5.32% (inactive)
20,Cc1cc(C=C2C(=O)N(C)C(=S)N(C)C2=O)c(C)n1C1CCCC1,64.7% (inactive)
21,CCOC(=O)C1CCN(S(=O)(=O)c2ccc(-c3cc(C(F)(F)F)n(C)n3)s2)CC1,-4.16% (inactive)
